# Measured values published in PubChem BioAssay (NCI).
# About 83,000 compounds went through this panel and 20% of them were active in at least one assay; those are over-represented in the sample as a whole.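 A percent growth of 40 corresponds to 60% growth inhibition; 0 means no net growth; -100 means all cells died. Active threshold: below 10.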 Unmarked numbers belong to inactive results. Activity calls are given as the source filed them.
# Legend:
# Assay in all cases: NCI-60 one-dose screen, 48 h (100 = growth as untreated, 0 = no growth, -100 = all killed)
# Conditions in all cases: 10 µM unless noted
# T-47D breast = tested on: T-47D breast
# BT-549 breast = tested on: BT-549 breast
# MDA-MB-435 melanoma = tested on: MDA-MB-435 melanoma
# SW-620 colon = tested on: SW-620 colon
# MCF7 breast = tested on: MCF7 breast
# HCT-116 colon = tested on: HCT-116 colon
# HCC-2998 colon = tested on: HCC-2998 colon
# KM12 colon = tested on: KM12 colon
SMILES,growth (T-47D breast),growth (BT-549 breast),growth (MDA-MB-435 melanoma),growth (SW-620 colon),growth (MCF7 breast),growth (HCT-116 colon),growth (HCC-2998 colon),growth (KM12 colon)
CC(=O)CC(c1cccs1)c1c(-c2ccccc2)[nH]c2ccccc12 (stereo not given),84.6%,105%,98%,90.4%,92.2%,89.9%,97.8%,94.3%
CN(C)CCS(=O)(=O)Nc1cc(-c2ccc3ncc(C#N)c(Nc4ccc(F)c(Cl)c4)c3c2)cnc1Cl,-30.5% (active),-60.2% (active),-76.8% (active),-11.1% (active),0.35% (active),-51.6% (active),-83.3% (active),-25.4% (active)
Cc1nn(-c2ccccc2)c2c1N=c1s/c(=C\c3ccc(C(F)(F)F)cc3)c(=O)n1CN2,54%,72.2%,61.4%,75.7%,56.9%,27.8%,74.2%,97.2%
CC1=C(SCCC(=O)OC(C[Se]C2=C(C)C(=O)c3ccccc3C2=O)C(=O)NC(C)(C)C)C(=O)c2ccccc2C1=O (stereo not given),-52.9% (active),-96.2% (active),-86.8% (active),-80% (active),-63.5% (active),-70.9% (active),-82.8% (active),-94.6% (active)
C(=N/Nc1ncnc2nc[nH]c12)/c1ccccn1,30.2%,54.7%,39.5%,36.8%,22.9%,28.1%,28.2%,36.3%
O=C(Cc1ccc(F)c(Cl)c1)Nc1cc(C2(C(F)(F)F)CC2)nn1CC1CCCCC1,-0.285% (active),5.11% (active),3.02% (active),12.6%,-0.278% (active),5.8% (active),14.9%,0.921% (active)
CCOC(=O)CC1C(COC(=O)NC)OC(n2cnc3c(NC(=O)Nc4ccccc4)ncnc32)C1O[Si](C)(C)C(C)(C)C (stereo not given),29.1%,64.5%,49.3%,72.2%,11.7%,17.1%,-8.59% (active),31.2%
COC(=O)/C=C1\S/C(=N\Nc2ccc([N+](=O)[O-])cc2[N+](=O)[O-])N(C2CCCCC2)C1=O,12.9%,86%,79%,22.7%,23.1%,29.8%,63.1%,45.9%
Nc1nc(-c2cccc3ccccc23)cc2ccccc12,43.7%,39.2%,-64.8% (active),19.4%,7.69% (active),10.8%,-5.78% (active),5.93% (active)
Cc1nc(S(=O)(=O)c2ccccc2)c(S(=O)(=O)Cc2ccc([N+](=O)[O-])cc2)o1,77%,87.7%,101%,90.9%,74.2%,86.6%,97.7%,106%
O=CN1N=C(c2ccc(Nc3ccnc4cc(Cl)ccc34)cc2)CC1c1ccccc1 (stereo not given),31.7%,39.1%,8.64% (active),31.8%,18.2%,24%,36.2%,35.9%
COc1cc(C(=O)c2cc(C)c3[nH]c4ccc(C)cc4c3c2C)cc(OC)c1OC,39.9%,14.5%,17.5%,31.4%,11.6%,5.32% (active),15.9%,3.84% (active)
C#Cc1cccc(NC(=O)Nc2ccccc2NC(=O)CCl)c1,1.49% [8.25 µM] (active),-27% [8.25 µM] (active),-68.7% [8.25 µM] (active),-5.75% [8.25 µM] (active),0.96% [8.25 µM] (active),0.401% [8.25 µM] (active),-29.4% [8.25 µM] (active),-37.6% [8.25 µM] (active)
COc1cc(-c2nc3sccn3c2-c2ccnc(NCCCNS(=O)(=O)c3ccc(F)cc3)n2)ccc1F,15.5%,42.8%,65.8%,106%,76.1%,58.1%,95.5%,74.2%
CCOC(=O)Nc1ccc(C(=O)/C=C/c2ccccc2)cc1,84.3%,95.1%,44.6%,73.9%,0.358% (active),6.33% (active),34.4%,8.51% (active)
